Data reported in PubChem BioAssay (EPA / NIEHS).
Results filed as inconclusive are left out. Activity calls are given as the source filed them. Rule for the calls, unless noted: active = hit-call score of the fitted dose curve at least 0.9, where 1 is the maximum; inactive = score below 0.9.

Legend:
[1] = ATG_TAL_CIS: Attagene CIS-FACTORIAL HepG2 Assay for human TAL Basal Promoter (AID 2282966); conditions: HepG2 Attagene cis-factorial TAL promoter reporter; actives raise or lower the signal;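 note: background control endpoint measuring basal TAL promoter reporter mRNA not a specific factor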
Method in brief: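 Background-control endpoint: basal TAL promoter reporter transcripts in transiently transfected HepG2, measured 24 h after dosing. Read-out by RT-PCR with fluorescent primer extension and capillary electrophoresis; gain or loss of signal fitted relative to DMSO.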

[2] = ATG_TGFb_CIS: Attagene CIS-FACTORIAL HepG2 Assay for human Transforming Growth Factor (TGF) (AID 2282967); conditions: HepG2 Attagene CIS TGFb reporter, mRNA transcription; actives raise or lower the signal
Method in brief: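 Cells were dosed for 24 hours, after which total RNA was reverse-transcribed and reporter sequences amplified, labeled and sized by capillary electrophoresis. Activity was fitted in both directions against DMSO.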

[3] = ATG_VDRE_CIS: Attagene CIS-FACTORIAL HepG2 Assay for human Vitamin D Receptor Element (VDRE) (AID 2282968); conditions: HepG2 VDRE cis-reporter transcription, actives raise or lower the signal
Method in brief: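 Compounds were applied for 24 h to HepG2 cells transfected with promoter-regulated reporter units. Total RNA was reverse-transcribed, and reporter amplicons were fluorescently labelled and sized by capillary electrophoresis.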

[4] = biological target: Nuclear receptor subfamily 1 group I member 3 (Homo sapiens) (UniProt Q14994); assay: ATG_CAR_TRANS: Attagene TRANS-FACTORIAL HepG2 Assay for human Constitutive Androstane Receptor (CAR) (AID 2282969; active = hit-call score of the fitted dose curve at least 0.9, where 1 is the maximum;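 note: activators raise reporter mRNA above DMSO so AC50 marks induction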); conditions: HepG2 Attagene TRANS-FACTORIAL CAR reporter
Method in brief: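 Transiently transfected HepG2, multiplex TRANS reporters (CAR-Gal4 chimera driving GAL4-UAS reporter). 24 h dosing. Readout: reporter transcript by RT-PCR + capillary electrophoresis, fluorescence intensity; positive direction vs DMSO.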

[5] = biological target: Steroid hormone receptor ERR1 (Homo sapiens) (UniProt P11474); assay: ATG_ERRa_TRANS: Attagene TRANS-FACTORIAL HepG2 Assay for human Estrogen-Related Receptor alpha (ERRa) (AID 2282971; active = hit-call score of the fitted dose curve at least 0.9, where 1 is the maximum); conditions: HepG2 Attagene TRANS reporter, ERRa transactivation
Method in brief: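 Reporter transcripts from ERRa-Gal4 chimera activity measured in transiently transfected human HepG2 cells 24 hours after dosing, using RT-PCR with 6-FAM primer extension, HpaI digestion and capillary electrophoresis; DMSO is baseline.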

[6] = biological target: X-box-binding protein 1 (Homo sapiens) (UniProt P17861); assay: ATG_Xbp1_CIS: Attagene CIS-FACTORIAL HepG2 Assay for human X-box Binding Protein 1 (XBP1) (AID 2282972); conditions: HepG2 XBP1 cis-element reporter, Attagene multiplex; actives raise or lower the signal
Method in brief: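 Changes in reporter transcript abundance, read by RT-PCR and capillary electrophoresis, reflect endogenous transcription factor activity. Transfected HepG2 cells received compound for 24 hours; DMSO defined baseline for bidirectional analysis.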

[7] = ATG_M_19_TRANS: Attagene TRANS-FACTORIAL HepG2 Assay for M19 Transcription Factor (Internal Marker) (AID 2282974; active = hit-call score of the fitted dose curve at least 0.9, where 1 is the maximum); conditions: HepG2 Attagene TRANS-FACTORIAL M19 internal marker reporter
Method in brief: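 Transfected HepG2 (GAL4-UAS MRTUs), 24 h compound, TriZol RNA, DNase-treated RT, reporter PCR, FAM label, HpaI digest, CE fluorescence; gain vs DMSO.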

[8] = biological target: Estrogen-related receptor gamma (Homo sapiens) (UniProt P62508); assay: ATG_ERRg_TRANS: Attagene TRANS-FACTORIAL HepG2 Assay for human Estrogen-Related Receptor gamma (ERRg) (AID 2282977; active = hit-call score of the fitted dose curve at least 0.9, where 1 is the maximum;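 note: hits increase reporter signal over DMSO so potencies reflect activators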); conditions: HepG2 Attagene TRANS reporter, ERRg transactivation
Method in brief: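 Exogenous NR-Gal4 chimera activity measured as reporter transcript induction after 24 h in transiently transfected HepG2 cells. RNA reverse-transcribed, PCR-amplified, 6-FAM-labelled and resolved by capillary electrophoresis; increase over DMSO baseline.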

[9] = biological target: Estrogen receptor (Homo sapiens) (UniProt P03372); assay: ATG_ERa_TRANS: Attagene TRANS-FACTORIAL HepG2 Assay for human Estrogen Receptor alpha (ERa) (AID 2282970; active = hit-call score of the fitted dose curve at least 0.9, where 1 is the maximum); conditions: HepG2 Attagene TRANS ERa GAL4 reporter, mRNA
Method in brief: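 Reporter transcripts were measured 24 h after dosing by RT-PCR with fluorescent primer extension and capillary electrophoresis. The system is transiently transfected HepG2 expressing exogenous NR-Gal4 chimeras driving GAL4-UAS reporters; DMSO is the baseline.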

[10] = ATG_GAL4_TRANS: Attagene TRANS-FACTORIAL HepG2 Assay for GAL4 (Internal Marker) (AID 2282976; active = hit-call score of the fitted dose curve at least 0.9, where 1 is the maximum); conditions: HepG2 Attagene TRANS GAL4 internal marker reporter
Method in brief: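 In transfected human HepG2 liver cells dosed 24 h, GAL4 reporter mRNA serves as a baseline marker. Detection by RT-PCR with fluorescent capillary electrophoresis, activity fitted upward relative to DMSO.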

Measured: AC50

Nuclear receptor subfamily 1 group I member 3 (Homo sapiens), sequence (Q14994 whole entry, looked up, the tested form may be a part): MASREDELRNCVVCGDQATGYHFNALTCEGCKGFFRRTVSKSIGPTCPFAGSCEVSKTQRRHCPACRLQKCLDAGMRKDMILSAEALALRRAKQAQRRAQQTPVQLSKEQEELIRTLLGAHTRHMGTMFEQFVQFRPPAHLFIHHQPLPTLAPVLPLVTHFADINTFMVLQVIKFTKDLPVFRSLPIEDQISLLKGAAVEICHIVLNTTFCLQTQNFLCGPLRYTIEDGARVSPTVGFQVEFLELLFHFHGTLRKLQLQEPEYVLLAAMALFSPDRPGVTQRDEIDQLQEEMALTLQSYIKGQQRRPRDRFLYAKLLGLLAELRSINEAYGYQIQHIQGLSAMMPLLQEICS
Estrogen receptor (Homo sapiens), sequence (P03372 whole entry, looked up, the tested form may be a part): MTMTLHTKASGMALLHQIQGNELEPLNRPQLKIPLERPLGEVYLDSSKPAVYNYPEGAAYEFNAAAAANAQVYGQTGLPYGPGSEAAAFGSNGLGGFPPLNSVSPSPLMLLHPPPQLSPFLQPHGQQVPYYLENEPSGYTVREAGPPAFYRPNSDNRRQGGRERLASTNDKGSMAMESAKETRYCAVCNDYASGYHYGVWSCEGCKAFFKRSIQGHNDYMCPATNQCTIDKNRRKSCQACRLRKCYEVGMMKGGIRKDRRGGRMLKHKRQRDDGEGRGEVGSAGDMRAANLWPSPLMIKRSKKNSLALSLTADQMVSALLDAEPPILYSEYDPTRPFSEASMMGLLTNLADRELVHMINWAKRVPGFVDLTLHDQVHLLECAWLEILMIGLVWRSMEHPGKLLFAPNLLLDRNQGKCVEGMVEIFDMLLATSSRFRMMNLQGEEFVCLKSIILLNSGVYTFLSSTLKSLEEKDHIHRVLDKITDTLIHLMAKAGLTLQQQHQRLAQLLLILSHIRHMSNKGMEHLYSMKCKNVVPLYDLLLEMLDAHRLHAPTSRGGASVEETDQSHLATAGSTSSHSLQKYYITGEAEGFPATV
X-box-binding protein 1 (Homo sapiens), sequence (P17861 whole entry, looked up): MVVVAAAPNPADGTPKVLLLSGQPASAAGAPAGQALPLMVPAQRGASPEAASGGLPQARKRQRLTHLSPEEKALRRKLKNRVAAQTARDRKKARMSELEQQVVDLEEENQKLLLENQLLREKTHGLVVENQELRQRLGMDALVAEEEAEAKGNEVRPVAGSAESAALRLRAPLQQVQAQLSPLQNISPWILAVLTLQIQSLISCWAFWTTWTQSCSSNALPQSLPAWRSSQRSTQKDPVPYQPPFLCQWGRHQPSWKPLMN
Estrogen-related receptor gamma (Homo sapiens), sequence (P62508 whole entry, looked up, the tested form may be a part): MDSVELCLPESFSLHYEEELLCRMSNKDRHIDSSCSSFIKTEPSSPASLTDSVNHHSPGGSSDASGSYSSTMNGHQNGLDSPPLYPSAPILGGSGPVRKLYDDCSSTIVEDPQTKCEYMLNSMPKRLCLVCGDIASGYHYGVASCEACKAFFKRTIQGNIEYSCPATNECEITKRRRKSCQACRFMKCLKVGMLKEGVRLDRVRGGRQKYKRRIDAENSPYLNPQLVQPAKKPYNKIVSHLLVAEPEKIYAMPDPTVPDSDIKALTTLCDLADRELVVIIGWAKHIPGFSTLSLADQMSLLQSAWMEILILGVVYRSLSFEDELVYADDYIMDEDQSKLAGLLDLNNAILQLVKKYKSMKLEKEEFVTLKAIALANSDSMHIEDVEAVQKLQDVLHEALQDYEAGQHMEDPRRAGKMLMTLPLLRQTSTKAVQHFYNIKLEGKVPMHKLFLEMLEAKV
Steroid hormone receptor ERR1 (Homo sapiens), sequence (P11474 whole entry, looked up, the tested form may be a part): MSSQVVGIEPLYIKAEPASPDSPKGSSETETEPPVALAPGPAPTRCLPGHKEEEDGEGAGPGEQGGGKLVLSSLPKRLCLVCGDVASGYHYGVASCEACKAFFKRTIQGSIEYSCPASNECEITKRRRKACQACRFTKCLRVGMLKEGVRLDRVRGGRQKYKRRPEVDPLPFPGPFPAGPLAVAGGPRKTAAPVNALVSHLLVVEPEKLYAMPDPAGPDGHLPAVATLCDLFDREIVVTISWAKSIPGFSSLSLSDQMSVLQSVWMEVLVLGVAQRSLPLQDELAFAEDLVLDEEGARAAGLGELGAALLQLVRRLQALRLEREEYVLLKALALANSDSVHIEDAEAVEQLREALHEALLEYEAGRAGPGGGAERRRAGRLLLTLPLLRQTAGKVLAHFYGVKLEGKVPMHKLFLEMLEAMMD

ClC(c1ccccc1)(c1ccccc1)c1ccccc1
active: [3] 5.98 µM
inactive: [1] | [2] | [4]

C1CCOC1
inactive: [1] | [2] | [3] | [4] | [5] | [6] | [7] | [8]

O=C(Nc1ccc2c(O)c(N=Nc3ccc(N=Nc4ccc(S(=O)(=O)O)cc4)cc3)c(S(=O)(=O)O)cc2c1)c1ccccc1
inactive: [1] | [2] | [3] | [4] | [9] | [6] | [10]

CCOC(=O)COC(=O)c1cc(Oc2ccc(C(F)(F)F)cc2Cl)ccc1[N+](=O)[O-]
inactive: [1] | [4]
active: [2] 144 µM | [3] 33.5 µM

CCCCCc1ccco1
inactive: [1] | [2] | [3] | [4] | [6]

C=C(C)CNCC
inactive: [1] | [2] | [3] | [4] | [5] | [6] | [10]

COc1ccc(COC(C)=O)cc1
inactive: [1] | [2] | [3] | [4] | [5] | [6] | [7] | [8]

CCCCCCCC(=O)OCCCCCC
inactive: [1] | [2] | [3] | [4] | [5] | [6]

CC(C)=CCCC(C)CC(=O)O (stereo not drawn)
inactive: [1] | [2] | [3] | [4]

CCCCN(CCCC)C(=O)N(CCCC)CCCC
inactive: [4]
active: [1] 50.2 µM | [2] 59.6 µM | [3] 7.92 µM

NC1CCCCC1N (stereo not drawn)
inactive: [1] | [2] | [3] | [4] | [5] | [6]

O=CCc1ccccc1
inactive: [1] | [2] | [3] | [4] | [6]

COc1ccc(OC)c(N=Nc2c(O)ccc3ccccc23)c1
inactive: [1] | [2] | [3] | [4] | [5] | [6] | [8]

CCC(C)c1cc([N+](=O)[O-])cc([N+](=O)[O-])c1OC(=O)OC(C)C (stereo not drawn)
active: [2] 100 µM | [3] 0.705 µM | [6] 24.3 µM
inactive: [1] | [4] | [5] | [7] | [8]

CC(C)OCCO
inactive: [1] | [2] | [3] | [4] | [6]

Oc1c(Cl)cc(Cl)c(Cl)c1Cc1c(O)c(Cl)cc(Cl)c1Cl
active: [3] 1.97 µM
inactive: [1] | [2] | [4] | [5] | [6] | [7] | [8]

CCCC(=O)c1ccccc1
inactive: [1] | [2] | [3] | [4] | [5] | [6] | [10] | [8]

CC=CC=CCOC(=O)C(C)C
inactive: [1] | [2] | [3]

NCC1CCCC(CN)C1 (stereo not drawn)
inactive: [1] | [2] | [3] | [4] | [5] | [6] | [10]

CSCCC=O
inactive: [1] | [2] | [3] | [4] | [5] | [6] | [10] | [8]

C#CC(C)N(C)C(=O)Nc1ccc(Cl)cc1 (stereo not drawn)
inactive: [1] | [2] | [3] | [4] | [5] | [6]

CC(O)C1CCCCC1 (stereo not drawn)
inactive: [1] | [2] | [3] | [4] | [5] | [6] | [10] | [8]

OC[C@H]1O[C@@H]2O[C@H]3[C@H](O)[C@@H](O)[C@@H](O[C@H]4[C@H](O)[C@@H](O)[C@@H](O[C@H]5[C@H](O)[C@@H](O)[C@@H](O[C@H]6[C@H](O)[C@@H](O)[C@@H](O[C@H]7[C@H](O)[C@@H](O)[C@@H](O[C@H]8[C@H](O)[C@@H](O)[C@@H](O[C@H]9[C@H](O)[C@@H](O)[C@@H](O[C@H]1[C@H](O)[C@H]2O)O[C@@H]9CO)O[C@@H]8CO)O[C@@H]7CO)O[C@@H]6CO)O[C@@H]5CO)O[C@@H]4CO)O[C@@H]3CO
inactive: [1] | [2] | [3] | [4] | [5] | [6] | [7]

Nc1ccc(N)c2c1C(=O)c1ccccc1C2=O
inactive: [1] | [2] | [4] | [5] | [7] | [8]
active: [3] 6.59 µM | [6] 2.57 µM

C1=CC2C3C=CC(C3)C2C1 (stereo not drawn)
inactive: [1] | [2] | [3] | [4] | [5] | [6] | [7] | [10]

Cc1ccc2c(c1)C(=O)OC2=O
inactive: [1] | [2] | [3] | [4] | [6]

COS(=O)(=O)O
inactive: [1] | [2] | [3]

COC(=O)c1ccc(OC)cc1
inactive: [1] | [2] | [3] | [4] | [5] | [6] | [7] | [8]

COc1ccccc1[N+](=O)[O-]
inactive: [1] | [2] | [3] | [4] | [5] | [6] | [8]

CC(C)(CO)[C@@H](O)C(=O)NCCC(=O)O
inactive: [1] | [2] | [3] | [4] | [9] | [6] | [10]

COc1ccccc1N=Nc1c(S(=O)(=O)O)cc2cc(S(=O)(=O)O)cc(NC(C)=O)c2c1O
inactive: [1] | [2] | [3] | [4] | [5] | [6] | [10]

O=Cc1ccccc1S(=O)(=O)O
inactive: [1] | [2] | [3]

CC=Cc1ccc(OCC)c(O)c1
inactive: [1] | [2] | [3] | [4]

O=[N+]([O-])c1ccc(O)cc1C(F)(F)F
inactive: [2] | [3] | [4] | [5] | [8]
active: [1] 26.8 µM | [6] 31 µM

CCCC(=O)OCCc1ccccc1
inactive: [1] | [2] | [3]

CC(C)=CCCC(C)CCOC=O (stereo not drawn)
inactive: [1] | [2] | [3] | [4]

CCCC(=O)C(CC)Sc1ccoc1C (stereo not drawn)
inactive: [1] | [2] | [4]
active: [3] 26.7 µM | [9] 16 µM | [6] 25.8 µM

CCCCCC(=O)CC
inactive: [1] | [2] | [3]

C=CCN(CC=C)CC=C
inactive: [1] | [2] | [3] | [4] | [6] | [10]

CC(=O)c1c(C)c([N+](=O)[O-])c(C(C)(C)C)c([N+](=O)[O-])c1C
inactive: [1] | [4] | [6]
active: [2] 100 µM | [3] 4.01 µM

CCCCCCC(CO)CCCC (stereo not drawn)
inactive: [1] | [2] | [3] | [4] | [6] | [7]

BrCc1cccc(Oc2ccccc2)c1
inactive: [1] | [2] | [3] | [4] | [6] | [7] | [10] | [8]

CC(C)C(OC(=O)c1ccccc1)C(C)(C)COC(=O)c1ccccc1 (stereo not drawn)
inactive: [1] | [2] | [4] | [7]
active: [3] 1.52 µM

Oc1ccc2cc(SSc3ccc4cc(O)ccc4c3)ccc2c1
active: [3] 27.6 µM | [6] 40.2 µM
inactive: [1] | [2] | [4] | [10]

C[C@H]1C[C@@H](O)CC(C)(C)C1
inactive: [1] | [2] | [3] | [4] | [6] | [7] | [10] | [8]

C=CCCC(=O)/C=C/C1C(C)=CCCC1(C)C (stereo not drawn)
active: [3] 2.44 µM
inactive: [1] | [2] | [4] | [6]

CCC(C)S (stereo not drawn)
inactive: [1] | [2] | [3] | [4] | [6]

O=C(Nc1ccc2c(c1)Cc1ccccc1-2)C(F)(F)F
inactive: [1] | [2] | [4] | [6] | [10]
active: [3] 30.5 µM

Cc1cccc(Nc2ccccc2)c1
active: [3] 58.2 µM | [6] 133 µM
inactive: [1] | [2] | [4]

CCOCCOCCOCC
inactive: [1] | [2] | [3] | [4] | [6] | [7] | [10]

c1ccc(CCc2ccccc2)cc1
inactive: [1] | [2] | [3] | [4] | [6] | [7] | [10] | [8]

COc1ccc(N)c([N+](=O)[O-])c1
inactive: [1] | [2] | [3] | [4] | [6]

CC(=O)O[C@@H]1CC2CCC1(C)C2(C)C (stereo partly drawn)
inactive: [1] | [2] | [3] | [4] | [6] | [7]

CCCCCCOC(=O)CCC
inactive: [1] | [2] | [3] | [4] | [6] | [7]

CCCOCCO
inactive: [1] | [2] | [3] | [4] | [7] | [10]

CCOc1ccc(NC(=O)CC(C)=O)cc1
inactive: [1] | [2] | [3] | [4] | [7] | [8]

CCC(=O)O[C@@H]1C[C@H]2CC[C@]1(C)C2(C)C
inactive: [1] | [2] | [3] | [4] | [7] | [10]

COc1cccc(OC)c1O
inactive: [1] | [2] | [3] | [4] | [6]

CCCCCCCCCCCCCCCC(=O)OC/C=C(C)/C=C/C=C(C)/C=C/C1=C(C)CCCC1(C)C
inactive: [1] | [2] | [4] | [6] | [7] | [10]
active: [3] 2.37 µM
